Compound activity as filed in PubChem.
Most compounds without a hit are left out; they make up all but 1.2% or so of the library.
Phagocytosis inh = inhibitors of macrophage phagocytosis | J774A.1 macrophage IgG-bead phagocytosis, imaging | inhibition, % at 5 µM | hit rate 0.07% among 110,000 | AID 1029;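 active means inhibition above the mean of the plate negative controls plus 5 SD, cut at about 13% in these data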;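 further: phagocytic index as fraction of beads internalized from green versus red external bead signal; plate controls were DMSO negative control for no effect and cytochalasin-D positive control for full effect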
VCAM1 TNFa inh = reduces TNF alpha induced VCAM1 expression in HUVEC; HUVEC TNFa-induced VCAM-1 immunofluorescence, high-content imaging; inhibition, % at 2 µM; hit rate 0.48% among 95,000; AID 802;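 active means inhibition above the batch mean plus 3 SD, with images confirmed as a hit by eye, cut at about 37% in these data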;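 further: 0% = TNF-stimulated DMSO wells and 100% = unstimulated control wells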
IL1B NFkB inh = blocks IL-1B driven NFkB nuclear translocation in HUVEC cells; HUVEC IL-1B NFkB p65 nuclear translocation imaging; inhibition, % at 2 µM; hit rate 0.43% among 94,000;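 active means inhibition above about 30% together with a positive call from visual inspection of the well image, limit read from the data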;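 further: nuclear over cytoplasmic p65 intensity ratio measured by imaging; 0% = IL-1B stimulated DMSO wells and 100% = unstimulated DMSO wells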
TNFa cytotox = HUVEC cytotoxicity counter-screen, TNF alpha stimulated; HUVEC TNFalpha-stimulated, Hoechst cell count, imaging; cell count reduction, % at 2 µM; hit rate 0.17% among 93,000; AID 848;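 active means cell count reduction exceeding the screen mean by over 5 SD, scaled to untreated wells per plate, cut at about 78% in these data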;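 further: cells counted after 24 h of TNF alpha exposure following the 1 h pretreatment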
NFkB transloc pot = enhances IL-1B driven NFkB nuclear translocation; HUVEC IL-1B NFkB p65 nuclear translocation imaging; hit rate 0.3% among 94,000; activation, % at 2 µM;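 active means activation above 40%, about the mean plus 3 SD, also judged a hit on visual image review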;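 further: percent activation is computed from the nuclear over cytoplasmic p65 intensity ratio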
HUVEC tox IL1B = toxic to HUVEC cells under IL-1B stimulation. cell count reduction, % at 2 µM. hit rate 0.41% among 94,000. HUVEC cell count loss, Hoechst imaging, IL-1B stimulated. AID 845;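 active means cell count reduction more than 3 SD above the screen-wide mean, cut at about 70% in these data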;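 further: normalized per plate to untreated control cells as the no-loss baseline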
An asterisk follows results filed as active; ? = inconclusive; / = no result given; [ ] = dose if it differs, or a comment.

SMILES | Phagocytosis inh | VCAM1 TNFa inh | IL1B NFkB inh | TNFa cytotox | NFkB transloc pot | HUVEC tox IL1B
Cc1cc(C(=O)O)cc(S(=O)(=O)N2CCOCC2)c1C | 0 | 25 | 0 | -7 | 0 | -38
CCOC(=O)Cc1csc(NC(=O)COc2ccc(OC)cc2)n1 | 0 | -9 | 4 | 5 | -4 | -2
C/C(N)=C(/C#N)C(=O)COC(=O)c1cc(S(=O)(=O)N2CCCCC2)ccc1C | 0 | -12 | -2 | 15 | 2 | -3
C=CCc1cc(C=O)cc(OC)c1OCc1ccc(Cl)cc1 | -1 | 9 | 0 | -4 | 0 | 93*
Cc1ccc(NC(=O)CS(=O)Cc2nc(-c3ccc(C)cc3)oc2C)cc1 (stereo not drawn) | -1 | 0 | 3 | -4 | -3 | 22
CCCOC(=O)c1c(-c2ccc(C)cc2C)csc1NC(=O)C1C2CCC(O2)C1C(=O)O (stereo not drawn) | 1 | / | / | / | / | /
CC[n+]1c(/C=C/C=C/N(C(C)=O)c2ccccc2)sc2cc(OC)ccc21 | 70*[fluoresces] | / | / | / | / | /
COc1ccc(NC(=O)/C(Cl)=C(/Cl)S(=O)(=O)Cc2ccc(C)cc2)cn1 | -1 | 51* | / | 30 | / | /
Cc1cccc2nc(CSc3nc4cc([N+](=O)[O-])ccc4s3)cn12 | -11 | / | / | / | / | /
COc1ccc(-c2cc(-c3cccs3)nc3sc(C#N)c(N)c23)cc1 | 7 | / | / | / | / | /
COc1ccc(C(=O)NNC2=CC(=O)CC(C)(C)C2)cc1OC | 2 | / | / | / | / | /
O=C(N/N=C/c1ccc([N+](=O)[O-])s1)c1cccnc1 | -7 | / | / | / | / | /
Fc1ccccc1C(c1nnnn1C1CCCC1)N1CCN(Cc2ccccc2)CC1 (stereo not drawn) | / | 19 | 77* | -2 | -77 | 88*
Cc1nc2ccccc2n1CC(O)COCC1CC=CCC1 (stereo not drawn) | / | -43 | 14 | 96* | -14 | 30
COc1ccc2ccccc2c1C1CC(=O)N2CN(C3CCCCC3)CSC2=C1C#N (stereo not drawn) | 1 | 16 | 7 | -14 | -7 | 9
O=C(O)/C=C/C(=O)NC1CCCCC1 | 3 | / | / | / | / | /
CCCCN(CC)CCCNC(=S)Nc1ccc2nc3n(c(=O)c2c1)CCCCC3 | -9 | / | / | / | / | /
Cc1cc(NC(=O)CSc2nc(-c3ccco3)cc(C(F)(F)F)n2)no1 | / | 53* | 9 | 46 | -9 | -4
CCOc1ccccc1N(CC(=O)OC)S(C)(=O)=O | 0 | -4 | 98* | -8 | -98 | 71*
CCN(CC)S(=O)(=O)c1cc(C(=O)Nc2nncs2)c(Cl)cc1Cl | 26* | 2 | -11 | / | 11 | -7
CCNc1nc(Oc2ccc(C(=O)OC)cc2)nc(N(C)C)n1 | / | 8 | -8 | 79* | 8 | 11
N#CC(c1ccc(Cl)cc1)c1ccc(Cl)nn1 (stereo not drawn) | 1 | 4 | 0 | -15 | 0 | -6
CS(=O)(=O)c1ccc2nc(NC(=O)c3cc(-c4ccccc4)nn3-c3ccccc3)sc2c1 | -1 | / | / | / | / | /
Cc1ccc(CNC(=O)c2ccc(CNc3c(N4CCCC4)c(=O)c3=O)cc2)cc1 | 0 | -8 | -41 | -16 | 41* | 0
CCc1ccc(-n2c(SCc3c(C)noc3C)nnc2-c2ccncc2)cc1 | 0 | 12 | -66 | 6 | 67* | 17
SMILES | Phagocytosis inh | VCAM1 TNFa inh | IL1B NFkB inh | TNFa cytotox | NFkB transloc pot | HUVEC tox IL1B
COc1ccc(C(=O)Nc2ccc([N+](=O)[O-])cn2)c(OC)c1 | 5 | / | / | / | / | /
O=C(c1sc2ccccc2c1Cl)N(Cc1ccccc1)C1CCS(=O)(=O)C1 (stereo not drawn) | 0 | -7 | 66* | -3 | -66 | 10
Cc1cccnc1Nc1nc(-c2ccccn2)cs1 | 2 | 94* | -5 | 73 | 5 | 2
Cc1cc(C)cc(N(C(=O)c2sc(C)nc2C)C(C(=O)NCc2ccco2)c2ccccc2)c1 (stereo not drawn) | 0 | 6 | -3 | 13 | 3 | -8
O=C(NC(Cc1c[nH]c2ccccc12)C(=O)O)c1ccco1 (stereo not drawn) | 0 | ? | ? | 100* | -68 | 1
Cc1cccc(NC(=O)c2cc3ccccc3o2)c1 | / | -10 | -30 | 4 | 30 | -25
CC1(C)CC(=O)C(=C2SCCCS2)C(=O)C1 | -1 | / | / | / | / | /
CCOc1ccc(C(=O)OCCN(C)C)cc1 | 0 | -5 | -58 | 2 | 58* | -1
CC1CC(=O)NN=C1c1ccc(NCCO)c([N+](=O)[O-])c1 (stereo not drawn) | -2 | 40* | -1 | 25 | 1 | -27
CN1C(=O)C(c2nnc(Nc3cccc4ccccc34)s2)C2CC1(C)Oc1ccccc12 (stereo not drawn) | 9 | / | / | / | / | /
O=S(=O)(Nc1ccc(N2CCCCC2)cc1)c1ccc(F)c(F)c1 | -1 | / | / | / | / | /
Cc1nnc2n(C3CCCCC3)c(=O)c3c4c(sc3n12)COC(C)(C)C4 | 1 | 65 | -2 | 94* | 2 | -3
